Data on 50 compounds can be found in ChEMBL document CHEMBL3988442, “University of Dundee, Small-Polar-MMV Screening Library” (2021).

Hit rate of the full screen: of about 48,000 compounds, about 13,000 (27%) showed an effect of 50% or more. The list shows a part of the results.

For this assay, the system named is Wolbachia pipientis. As to the kind of experiment: Anti-Wolbachia Cell-Based Screen. The assay is classed as functional. Also on record: scale not given: in the data most compounds retested in dose-response had high values. As to conditions: 5 µM.
As to `Cc1ccc(C(=O)N2CC(=O)N(Cc3cccs3)CC(O)C2)cc1` (stereo not given), the “Percent Effect” value was found to be 76.19%.
For the compound `Cc1cc(N2CCC(n3cc(CN4CCC[C@@H]4CO)nn3)CC2)ccn1`, the “Percent Effect” value is given as -20.23%.
In the case of `O=C(Cc1ccccc1F)NCC1CCN(CCN2CCOCC2)C1` (stereo not given), the “Percent Effect” value is listed as 8.19%.
The same measure for `Cc1cc(C(=O)N2C[C@@H](C(=O)O)[C@H](C(C)C)C2)cs1`: 38.77%; for `CCc1cc(CNC(=O)c2cc(NC(=O)C(C)C)ccc2Cl)[nH]n1`: -9.115%; for `Cn1c(NCC(=O)N2CCCCC2)c(C#N)c(=O)n(C)c1=O`: -4.549%.
As to `O=C(NCCO)Nc1cnc2cc(Cl)ccc2c1O`, the “Percent Effect” value is 99.99%.
On to `CC(C(=O)N1CCCN(Cc2cnn(C(C)C)c2)CC1)n1ccnc1` (stereo not given), for which the “Percent Effect” value amounted to 86.84%.
Consider `CCN(Cc1ccc2c(c1)OCCO2)C(=O)NCc1nc(C)cs1`, for which the “Percent Effect” value is -0.008456%.
The same measure for `Cc1ccsc1CNc1cc(N2CCCC2CO)ncn1` (stereo not given): 12.33%.
On to `COc1cc(N2C[C@H]3CN(CCN4CCCC4)C(=O)[C@H]3C2)ncn1`, for which the “Percent Effect” value is recorded as -15.15%.
With `O=C(CCCn1cnc2ccccc2c1=O)Nc1nc[nH]n1`, the “Percent Effect” value was found to be 118.2%.
The same measure for `CC1CCN(S(=O)(=O)c2cccn(CC(=O)N3CCOCC3)c2=O)CC1`: 5.887%; for `Cc1noc(C2CN(Cc3ccc4c(c3)CCO4)C2)n1.O=C(O)C(=O)O`: 22.63%.
Take `COCC1CN(Cc2cc(C)on2)Cc2cnn(C)c21.O=C(O)C(F)(F)F.O=C(O)C(F)(F)F` (stereo not given): the “Percent Effect” value was -1.756%.
With `Cc1nn(C)c(C)c1C1CCCN1c1ncnc2[nH]ccc12` (stereo not given), the “Percent Effect” value came to 1.551%.
The same measure for `CSCCC1c2nc[nH]c2CCN1Cc1cncn1C` (stereo not given): -0.6967%; for `C=C/C=c1\c(=C/C)oc2c(NCc3ccccc3)nc(C)nc12`: 116.4%; for `CSC(C)(C)CNC(=O)NC1CCSCC1`: -7.35%.
In the case of `CN1CCC2(CC1)CN(CC1CC1)CC21CCNC1=O.O=C(O)C(F)(F)F.O=C(O)C(F)(F)F` (stereo not given), the “Percent Effect” value is -40.68%.
The same measure for `O=C1N(CC2CCCCC2)CCCC1(O)CN1CCc2[nH]ncc2C1` (stereo not given): -9.247%; for `Cc1cnc(CC2COCCN(Cc3nccn3C)C2)cn1` (stereo not given): 117.2%.
With `COCc1cccc(CNCc2c(C)nn(C)c2N2CCOCC2)c1`, the “Percent Effect” value is 117.6%.
Regarding `CCOc1cccc2c1OCC(C(=O)NC(C)Cn1cccn1)=C2` (stereo not given), the “Percent Effect” value was -1.745%.
Consider `CS(=O)(=O)N1CCCCC12CCCN(Cc1nccs1)C2.O=C(O)C(F)(F)F` (stereo not given), for which the “Percent Effect” value stood at -3.648%.
The same measure for `Cc1ncsc1C(=O)N(Cc1cccnc1)C1CC1`: 11.29%; for `CCc1nc(C)c(C(=O)N(C)Cc2cnc3ccccn23)o1`: -30.87%.
Regarding `CN(C)C(=O)CN1C[C@@H]2CC[C@H](C1)N(Cc1cccc(Cl)c1Cl)C2`, the “Percent Effect” value is -2.337%.
The same measure for `O=C(NCCCNC(=O)C1CCC1)NCCn1cccc1`: -4.539%; for `Cc1cccc(CNC[C@H]2Cn3cc(-c4ccccc4)nc3CO2)n1`: -23.05%.
As for `O=C1CCC2(CCCN(CCn3cc(Cl)cn3)C2)CN1C1CCCC1` (stereo not given), the “Percent Effect” value is 113%.
The same measure for `CC(C)c1noc(-c2ccc(NCc3noc(C(C)C)n3)nc2)n1`: -9.684%; for `CCOC(C)c1noc(CN2CCN(Cc3cccc(F)c3)CC2)n1` (stereo not given): -0.1841%.
On to `CC(NC(=O)c1cc2n(n1)CCCN(C)C2)c1cn2ccsc2n1` (stereo not given), for which the “Percent Effect” value was -3.947%.
Regarding `COCCn1ccnc1C1CCCN(C(=O)c2cc(F)cc(F)c2)C1` (stereo not given), the “Percent Effect” value turned out to be 83.8%.
The same measure for `O=C(c1ccc2occc2c1)N1CCC(C(=O)O)(n2cccn2)CC1`: 17.51%; for `CCc1nc(N2CCN(CCOC)CC2)c2cnn(C)c2n1`: 1.381%.
For the compound `NC(=O)Cn1ccnc1C1CCCN(Cc2cccc(Cl)c2F)C1` (stereo not given), the “Percent Effect” value amounted to -13.72%.
As to `COCC(=O)Nc1ccc(-c2noc([C@@H]3CCCN3C(C)C)n2)cn1`, the “Percent Effect” value turned out to be 57.87%.
On to `CC(C)Cc1ccc(S(=O)(=O)NCCCN2CCNC(=O)C2)cc1`, for which the “Percent Effect” value is listed as 7.437%.
Take `CC(C)N(C(=O)c1ccnc(OCC(F)(F)F)c1)c1cccnc1`: the “Percent Effect” value is given as -10.5%.
The same measure for `CN(Cc1nnc(C2CC2)n1C)C1CCN(Cc2ccon2)C1` (stereo not given): -8.64%.
The same measure for `CN(CCOCC1CC1)C(=O)Nc1ccc([S+](C)[O-])c(F)c1` (stereo not given): 94.49%.
Turning to `COc1ccccc1OC1CCN(C(=O)C2CCCN(C)C2)CC1` (stereo not given), the “Percent Effect” value amounted to -2.238%.
The same measure for `CCc1nnc2n1CCN(C(=O)c1cc3ccccc3[nH]1)C2`: 108.3%; for `CSC(C)(C)CNC(=O)NC1CCN(C)CC1`: -3.442%; for `COc1ccccc1OCCCc1cc(C#N)ccn1`: -8.074%.
The same measure for `Cc1cc(C)c2cc(C(=O)N3CCN(Cc4ccco4)CC3)[nH]c2c1`: 21.49%.
The same measure for `CNC(=O)C1Cc2ccccc2CN1CCc1cccs1` (stereo not given): 15.23%.
On to `CCN(CCn1cccn1)Cc1nc(-c2ccc(C)o2)oc1C`, for which the “Percent Effect” value was 17.65%.
